Measured values from PubChem BioAssay (NCATS).
Inconclusive results are not listed. Activity calls are given as the source filed them. Calls follow the shape of the dose curve; as a rule, active = well fitted inhibition curve with a large enough effect; inconclusive = small, poorly fitted or top-dose-only effect; inactive = flat fitted curve, though single readings scatter.

Assays:
Assay in all cases: qHTS profiling for inhibitors of Plasmodium falciparum proliferation (AID 504749); also: nearly all actives have a fitted effect of over 60% in size
Settings in all cases: P. falciparum in erythrocytes, SYBR Green DNA, 72 h; series mostly up to 28.7 µM
[1] = test system: ATS95
In short: (§1)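 SYBR Green fluorescence of parasite DNA, read after lysis and overnight dark incubation, measured growth over 72 h in erythrocyte culture at 0.3% parasitemia and 2.5% hematocrit. Data normalised to DMSO and 0.29 uM artemisinin, with plate-drift correction.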

[2] = test system: C2A
In short: as §1

[3] = test system: CP185
In short: as §1

[4] = test system: CP191
In short: as §1

[5] = test system: CP192
In short: as §1

[6] = test system: CP194
In short: as §1

[7] = test system: CP201
In short: as §1

[8] = test system: CP203
In short: as §1

[9] = test system: CP211
In short: as §1

[10] = test system: CP215
In short: as §1

[11] = test system: CP217
In short: as §1

[12] = test system: CP237
In short: as §1

[13] = test system: CP238
In short: as §1

[14] = test system: CP247
In short: as §1

[15] = test system: CP250
In short: as §1

[16] = test system: CP252
In short: as §1

[17] = test system: CP256
In short: as §1

[18] = test system: CP260
In short: as §1

[19] = test system: CP262
In short: as §1

[20] = test system: CP265
In short: as §1

Measured: Potency

CC(=O)[C@H]1CC[C@H]2[C@@H]3C=CC4=CC(=O)CC[C@@]4(C)[C@H]3CC[C@]12C
inactive: all assays above

CC1CC(O)CC(C)(C)C1 (stereo not given)
inactive: all assays above

CC1=CC(=O)NS(=O)(=O)O1
inactive: all assays above

CO[C@H]1C[C@@H]2CC[C@@H](C)[C@@](O)(O2)C(=O)C(=O)N2CCCC[C@H]2C(=O)O[C@H]([C@H](C)C[C@@H]2CC[C@@H](OC(=O)C(C)(CO)CO)[C@H](OC)C2)CC(=O)[C@H](C)/C=C(\C)[C@@H](O)[C@@H](OC)C(=O)[C@H](C)C[C@H](C)/C=C/C=C/C=C/1C
inactive: all assays above

O=C1c2ccccc2C(=O)C1c1ccc(F)cc1
inactive: all assays above

CC/C(=C(/CC)c1ccc(OP(=O)(O)O)cc1)c1ccc(OP(=O)(O)O)cc1
inactive: all assays above

Cc1cc(C)c(NC(=O)C[C@H](CC(=O)O)c2cccc3ccccc23)c(C(=O)N2CCC3(CCCC3)CC2)c1
inactive: all assays above

CC1CCCCN1CCCOC(=O)c1ccccc1 (stereo not given)
inactive: all assays above

O=C(O)CCC/C=C\C[C@@H]1[C@@H](/C=C/[C@@H](O)COc2cccc(Cl)c2)[C@H](O)C[C@@H]1O
inactive: all assays above

Nc1nccs1
inactive: all assays above

OB(O)O
inactive: all assays above

CC(CCc1ccc(O)cc1)NCC(O)c1ccc(O)cc1 (stereo not given)
inactive: all assays above

C=CCOc1ccc(CC(=O)O)cc1Cl
inactive: all assays above
